Assay results from ChEMBL document CHEMBL4513216, “Probing the Open Global Health Chemical Diversity Library for Multistage-Active Starting Points for Next-Generation Antimalarials” (ACS Infect Dis, 2020).
Hit rate of the full screen: of about 69,000 compounds, about 8,600 (12%) showed an effect of 50% or more. Many of the other results were omitted from the sample, so strong results are more common in it than they were.

These molecules were tested on Plasmodium berghei (assay: Screen against P. berghei liver stage (PbLuc), transformed with Luciferase, at 10uM). Conditions: tested at 10 uM.
Assay type: functional, HepG2

In order of falling INHIBITION:
1. CCc1nc(CN2CCCN(c3ncnc4sccc34)CC2)no1  95.1%
2. CCc1nc(CN2CCCN(c3ncnc4ccsc34)CC2)no1  91.1%
3. COc1ccccc1OC1CN(C(=O)c2c(C)nc3ccc(C)cn23)C1  86.8%
4. CSCC(=O)N1CCCN(c2ccccc2C)CC1  84.5%
5. O=C(c1ncoc1C1CC1)N1CCCN(CCCc2ccccc2)CC1  83.9%
6. CC(=O)c1cc(CN2C[C@@H]3CC[C@H]2CN(S(=O)(=O)N(C)C)C3)cs1  80.1%
7. Cc1ccccc1N1CCCN(C(=O)CCCn2ccnc2C)CC1  75.4%
8. O=C1c2c(O)cc(O)cc2O[C@@H](c2ccc(O)cc2)[C@@H]1O  70.8%
9. COc1ccccc1OC1CN(C(=O)c2ccccc2C(C)=O)C1  65.7%
10. Cc1nc(NC(=O)CN2CCOC(Cn3cccn3)C2)sc1C (stereo unspecified)  60.4%
11. Cc1ccccc1N1CCCN(C(=O)CCc2cccnc2)CC1  59.2%
12. O=C(CN1CCOC(Cn2cccn2)C1)NC(C1CC1)C1CC1 (stereo unspecified)  58.2%
13. Cc1ccccc1N1CCN(C(=O)CC(C)C)CC1  56.5%
14. Cn1cc(NC(=O)c2cccc(Cl)c2)c(=O)n(C)c1=O  56.1%
15. Cc1ccc(-c2ccc(C(=O)NCCS(N)(=O)=O)c(F)c2)cc1  55.4%
16. O=C(CN1CCOC(Cn2cccn2)C1)Nc1nccs1 (stereo unspecified)  53.3%
17. CC(=O)c1cc(CN2C[C@@H](NS(=O)(=O)N(C)C)[C@H](C(C)C)C2)cs1  52.2%
18. CN(C(=O)CN1CCOC(Cn2cccn2)C1)c1nccs1 (stereo unspecified)  52.1%
19. Cc1nc(SC2CCN(c3sccc3C#N)C2=O)oc1C (stereo unspecified)  51.5%
20. Cc1nccn1CCC(=O)N1CCCN(CCCc2ccccc2)CC1  51.5%
21. c1cncc(-c2nccc(CN3CCCC3)n2)c1  51.2%
22. CC(C)[C@@H]1CN(Cc2ccsc2)C[C@H]1NS(=O)(=O)N(C)C  50.1%
23. c1ccc(CC2CCN(Cc3ccnc(-c4cccnc4)n3)CC2)cc1  50%
24. Cc1ccccc1N1CCCN(C(=O)CCc2nncn2C)CC1  49.3%
25. CSCC(=O)N1CCCN(c2ccncc2C)CC1  49.2%
26. Cc1nn(C)c(C)c1NC(=O)CN1CCOC(Cn2cccn2)C1 (stereo unspecified)  47.1%
27. CCN1CCN(Cc2ccnc(-c3cccnc3)n2)CC1  46.1%
28. CN(C)S(=O)(=O)N1C[C@H]2CC[C@@H](C1)N(Cc1ccc3nsnc3c1)C2  45.1%
29. OC1CCN(Cc2ccnc(-c3cccnc3)n2)CC1  42.4%
30. CC(C)[C@@H]1CN(C(=O)NCCc2ccccc2)C[C@H]1NS(=O)(=O)N(C)C  41.3%
31. O=C(CN1CCOC(Cn2cccn2)C1)Nc1nncs1 (stereo unspecified)  41.2%
32. COCC1CN(S(=O)(=O)c2cccc(F)c2)Cc2nccn2C1 (stereo unspecified)  41.2%
33. Cc1nnc(SC2CCN(c3sccc3C#N)C2=O)[nH]1 (stereo unspecified)  40.7%
34. Cn1cc(-c2nc(C(=O)N3CCCC3Cn3cccn3)cs2)cn1 (stereo unspecified)  40.2%
35. c1cncc(OCc2noc3c2CN(Cc2ccco2)CC3)c1  38.5%
36. Cc1nc(CN2C[C@@H](NS(=O)(=O)N(C)C)[C@H](C(C)C)C2)cs1  38.3%
37. Cc1cc(N2CCOC(C)(C(=O)N(C)C)C2)ncn1 (stereo unspecified)  37.8%
38. Cc1ccccc1N1CC2(CCN(S(=O)(=O)c3cccs3)C2)CC1=O (stereo unspecified)  35.7%
39. CCc1nc(CN2CCCN(Cc3cnn(C)c3)CC2)no1  35.5%
40. O=C(CCC1CCN(C2CSCCSC2)CC1)NCC1CCCO1 (stereo unspecified)  34.9%
41. Cc1cc(-c2nn3c(C4CCC4)nnc3s2)on1  34.6%
42. CSCCC(=O)N1CCCN(c2ccccc2C)CC1  34.1%
43. CN(Cc1ccsc1)C(=O)CN1CCOC(Cn2cccn2)C1 (stereo unspecified)  33%
44. Cn1cc(CN2CCC[C@]3(C[C@H](Oc4ncccc4F)CO3)C2)cn1  31.5%
45. CN(C)c1cccc(C(=O)Nc2cn(C)c(=O)n(C)c2=O)c1  31.2%
46. Cc1ccc(CC(=O)N2CCCCC2Cn2cccn2)cn1 (stereo unspecified)  30.3%
47. Cc1cnn(CC2CN(CC(=O)Nc3nccs3)CCO2)c1 (stereo unspecified)  29.6%
48. Cc1nccn1CCC(=O)N1CCCN(c2ccccc2)CC1  28.7%
49. Cc1ccccc1N1CCCN(C(=O)CCc2ccncc2)CC1  26.9%
50. O=C(c1ncoc1C1CC1)N1CCN(CCOc2ccccc2)CC1  26.7%
51. CCCC(=O)N1CCCC(c2cc3cccnc3c(O)n2)C1 (stereo unspecified)  25.8%
52. Cc1cnn(CCNCC(=O)N2CCN(c3ncccn3)CC2)c1  25.1%
53. Cc1noc(C)c1CN1C[C@@H](NS(=O)(=O)N(C)C)[C@H](C(C)C)C1  24.3%
54. O=C(CN1CCOC(Cn2cncn2)C1)NC(C1CC1)C1CC1 (stereo unspecified)  23.9%
55. CCOCC(=O)N1CCc2c(CN(C)C)nn(C(C)C)c2C1  23.1%
56. CCc1nc(CN2CCCN(c3nccs3)CC2)no1  22.5%
57. CC(NC(=O)OC(C)(C)C)c1nnc(S(=O)(=O)Cc2ccccc2Cl)o1 (stereo unspecified)  21.5%
58. CC(C)[C@H]1CN(CCCO)C[C@@H]1NC(=O)CCC(F)(F)F  20.2%
59. COc1ccccc1OC1CCN(C(=O)c2cccc(O)c2C)CC1  19.3%
60. Cc1nnc(NC(=O)CN2CCOC(Cn3cccn3)C2)s1 (stereo unspecified)  17.4%
61. c1cncc(-c2nccc(CN3CCC(N4CCCCC4)CC3)n2)c1  17.1%
62. Cc1nnc(SC2CCN(c3sccc3C#N)C2=O)s1 (stereo unspecified)  16.8%
63. C[C@@H]1CN(c2nc(O)cc(Cc3ccccc3F)n2)C[C@H](C)O1  15.5%
64. CC(C)c1cc(CN(C)C(=O)CN2CCCCC2=O)no1  15.4%
65. CCOCCC(=O)N1CCCN(c2ccccc2C)CC1  15.2%
66. CC(=O)N1CCCN(CCCc2ccccc2)CC1  15.2%
67. Cn1cc(NC(=O)c2cccc(C(F)(F)F)c2)c(=O)n(C)c1=O  15%
68. NC(=O)c1csc(N2C[C@@H](CN3CCCCC3)[C@@H](CO)C2)n1  14.45%
69. COc1nn(C)c2c1CCCN(C(=O)c1cccc3cccnc13)C2  14%
70. CC(=O)c1cc(CN2C[C@@H](N(C)C)[C@H](C(C)C)C2)cs1  13.7%
71. Cc1nc(CN2C[C@@H]3CN(C(=O)c4ccnnc4)C[C@@H]3C2=O)cs1  13.6%
72. Cc1cnn(CC2CN(CC(=O)N(C)c3nccs3)CCO2)c1 (stereo unspecified)  11.8%
73. Cc1nccn1CCCC(=O)N1CCCN(c2cccnn2)CC1  10%
74. CCS(=O)(=O)CCNC(=O)c1ccc(-c2ccc(C)cc2)cc1F  8.47%
75. Cn1ncc2c1C(COCC1CC1)CN(c1ncc(F)cn1)C2 (stereo unspecified)  7.67%
76. Oc1ccc([C@H]2Oc3cc(O)cc(O)c3C[C@@H]2O)cc1  7.5%
77. COc1ccccc1OC1CN(C(=O)c2ccc(C(C)=O)s2)C1  7.3%
78. COC(=O)CN(C(=O)c1ccc(-n2ccnc2)cc1)C1CC1  6.23%
79. Cc1nc(C)n(CC2CCCCN2CCc2ccncc2)n1 (stereo unspecified)  4%
80. COc1cc2c(cc1CN1CCn3c(CO)nnc3C1)CCC2  3.91%
81. O=C(Cc1csc(-c2ccccc2F)n1)NCc1ccc(C(=O)O)cc1  2.61%
82. CC(C)(CN1CCC(Cc2cccc(C(=O)O)c2)C1)N1CCOCC1 (stereo unspecified)  1.71%
83. COc1ccccc1OC1CN(C(=O)Cc2c(C)nc(N)nc2C)C1  1.71%
84. O=C1[C@H]2CN(C(=O)[C@H]3CCCO3)C[C@H]2CN1CCN1CCCC1  1.34%
85. Cc1ccccc1N1CCCN(C(=O)c2cn(C)c3ccccc23)CC1  -2.13%
86. Cc1cnccc1N1CCCN(C(=O)CCCn2ccnc2C)CC1  -2.48%
87. CCOC(=O)Cn1cccc(S(=O)(=O)N2CCCC2)c1=O  -2.92%
88. COCCN1C[C@@H](c2ccccc2)[C@@]2(CCN(CC(=O)N(C)C)C2=O)C1  -4.82%
89. Cc1nc(O)cc([C@@H]2CN(S(=O)(=O)N(C)C)C[C@H]2c2ccccc2F)n1  -6.15%
90. CC1CCCN(Cc2ccnc(-c3cccnc3)n2)C1 (stereo unspecified)  -6.92%
91. COc1ccccc1OC1CN(C(=O)Cc2c(C)nc3ccccn23)C1  -7.2%
92. CCC(C)NC(=O)c1nnn(-c2ccc(Br)cc2)n1 (stereo unspecified)  -10.6%
93. CCCc1noc(C(C)N2CCN(Cc3nc(C)c(C)o3)CC2)n1 (stereo unspecified)  -12.25%
94. NC(=O)N1CCC2(CCN(Cc3cccc(F)c3)CC2)CC1  -13.2%
95. COCCN1C[C@H]2[C@@H](C1)N(C(=O)CCc1ccccc1)CC[C@H]2OC  -14.1%
96. CCC(=O)N1CCCC(Cn2cc(-c3ccc(F)cc3)nn2)C1 (stereo unspecified)  -14.2%
97. NC(=O)c1cn[nH]c1NC(=O)c1ccc2c(c1)OCO2  -16.4%
98. Cn1nccc1C(=O)N1CCCN(CCCc2ccccc2)CC1  -16.8%
99. COc1cc(C2CC(=O)c3c(O)cc(O)cc3O2)ccc1O (stereo unspecified)  -17.1%
100. O=C(CN1CCOC(Cn2cccn2)C1)Nc1ccncc1 (stereo unspecified)  -18.2%
101. CC(=O)c1cc2ncc(C(=O)NC3CCCCC3)cc2[nH]1  -25.1%
102. CCn1cc(NC(=O)NCc2ccc3c(c2)OCO3)cn1  -25.9%
103. COC(=O)C(C)(C)NC(=O)C1CC(=O)N(CC(F)(F)F)C1 (stereo unspecified)  -28.7%
104. CCn1cc(-n2cc3nc(N4CCCC4)[nH]cc-3c2=O)cn1  -29.6%
105. NS(=O)(=O)CCNC(=O)c1ccc(-c2ccc(F)cc2)cc1F  -33.2%
106. Cc1cc(C)c(C(=O)N2CCC3(CCCNC3)C2)cc1C (stereo unspecified)  -35.8%
107. CCN1C(=O)CCC12CCC(NC(=O)c1cc(C)on1)CC2 (stereo unspecified)  -45.5%
108. CCn1ccnc1CN1CCN(c2ncnc3ccsc23)CC1  -50.7%
109. CC(=O)c1cc(CN2C[C@@H]3CC[C@H]2CN(S(C)(=O)=O)C3)cs1  -52.2%
110. CCOc1ccc(Oc2cc(N)ccn2)cc1  -55.5%
111. Cc1nc(CN2CCCN(c3nccs3)CC2)no1  -63.3%
